# Assay outcomes (PubChem)
# In the library only some 0.45% were active in any assay of this set; here they are far more common.
# EPAC1 antag – antagonists of human EPAC1 | EPAC1 GEF assay, Rap1b-BODIPY-GDP exchange fluorescence | Potency, µM (series often up to 115 µM), for inactives: at the highest dose activity change, negative = inhibition, actives largely listed as inhibitors | hit rate 0.14% among 360,000;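 further: plate controls were vehicle for no effect and positive control for full effect; nearly all actives have a fitted effect of over 50% in size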
# EPAC2 antag – EPAC2 (human) antagonism. EPAC2 GEF exchange of Rap1B-BODIPY-GDP, fluorescence. Potency, µM (titrated, usually from 114 µM), without a hit: at the top dose activity, negative = inhibition, usual class: inhibitors. hit rate 0.18% among 360,000; further: on the % scale 0 is the no-effect control and ±100 the full control effect; nearly all actives have a fitted effect of over 45% in size
# USP1-UAF1 inh – USP1/UAF1 (human) deubiquitinase inhibition | AID 743255 | recombinant USP1/UAF1, Ub-Rhodamine cleavage fluorescence | Potency, µM (titrated, usually from 57.1 µM), inactives show at the top dose activity change, negative = inhibition, usual class: inhibitors | hit rate 0.23% among 390,000 | O94782; further: on the % scale 0 is the no-effect control and ±100 the full control effect; nearly all actives have a fitted effect of over 60% in size
# Target sequence (O94782 whole entry, looked up): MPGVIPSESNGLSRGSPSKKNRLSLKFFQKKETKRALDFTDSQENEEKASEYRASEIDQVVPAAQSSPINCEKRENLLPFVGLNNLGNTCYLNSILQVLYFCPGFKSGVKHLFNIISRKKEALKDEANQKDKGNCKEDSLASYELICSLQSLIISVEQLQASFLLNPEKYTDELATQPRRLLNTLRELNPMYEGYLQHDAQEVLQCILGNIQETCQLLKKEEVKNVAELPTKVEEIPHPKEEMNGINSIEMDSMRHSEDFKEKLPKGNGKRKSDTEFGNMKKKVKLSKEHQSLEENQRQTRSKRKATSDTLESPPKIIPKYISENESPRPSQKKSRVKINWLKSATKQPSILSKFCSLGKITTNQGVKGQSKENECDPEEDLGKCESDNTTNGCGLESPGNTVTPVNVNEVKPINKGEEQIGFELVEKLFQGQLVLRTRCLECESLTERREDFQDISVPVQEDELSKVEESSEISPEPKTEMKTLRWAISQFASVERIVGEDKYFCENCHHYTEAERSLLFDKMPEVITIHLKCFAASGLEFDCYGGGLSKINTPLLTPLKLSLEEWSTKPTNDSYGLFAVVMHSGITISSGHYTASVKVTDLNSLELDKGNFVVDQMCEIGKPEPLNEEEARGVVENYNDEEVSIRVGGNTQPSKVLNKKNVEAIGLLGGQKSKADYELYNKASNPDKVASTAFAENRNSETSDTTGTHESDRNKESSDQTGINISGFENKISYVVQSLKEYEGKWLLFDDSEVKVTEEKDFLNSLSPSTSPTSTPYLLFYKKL
#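 USP1/UAF1 complex (1 nM) preincubated 15 min at room temperature with compound, then Ub-Rho substrate (150 nM final) added. Kinetic fluorescence at 480/540 nm over 6 reads at 60 s intervals; 50 mM HEPES pH 7.8, 0.5 mM EDTA, 0.1 mg/ml BSA, 1 mM TCEP, 0.01% Tween-20.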
# EPAC1 agonist – agonists of human EPAC1; Potency, µM (doses to about 154 µM), without a hit: at the top dose activation, actives largely listed as activators; O95398; hit rate 0.073% among 360,000; EPAC1 agonist qHTS, biochemical assay; response scale: 100% = response to 6.5 mM cAMP; further: nearly all actives have a fitted effect of over 60% in size
#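 Compounds were pinned as a concentration titration into mixtures of EPAC1 (100 nM), BODIPY-GDP-loaded Rap1B (250 nM) and GDP (50 uM). After 5 min at room temperature, fluorescence was followed for 30 min; activity was scaled to 6.5 mM cAMP.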
# EPAC2 agonist – agonists of human EPAC2 (RAPGEF4). Q8WZA2. EPAC2 activation, biochemical qHTS; response scale: 100% = 6.5 mM cAMP response. Potency, µM (titrated, usually from 154 µM), for inactives: at the highest dose activation, actives largely listed as activators. hit rate 0.079% among 360,000. AID 720711; further: nearly all actives have a fitted effect of over 50% in size
#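 In this primary screen, activation is scored as increased exchange of BODIPY-GDP from Rap1B by 100 nM EPAC2, with 50 uM GDP as competitor. Signal is normalized to the 6.5 mM cAMP agonist control.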
# The depositor's hits bear a star; i = inactive; u = inconclusive; x = no result shown; [ ] = remark or other dose. The call rests on the fitted dose curve; in most records, active means well fitted curve in the direction sought with a large enough effect; inconclusive means small, poorly fitted or top-dose-only effect, or another doubt; inactive means no such curve, though single readings can be large; an effect the other way counts as inactive or inconclusive. Potency means the concentration at half of the fitted maximal effect.
SMILES,EPAC1 antag,EPAC2 antag,USP1-UAF1 inh,EPAC1 agonist,EPAC2 agonist
COc1cccc(OCCOc2ccc(/C=C3\C(=N)N4N=C(S(C)(=O)=O)SC4=NC3=O)cc2OC)c1,70.8µM*,-3.0%,-21.1%,0.6%,4.2%
CC(C)CCN1C(=O)c2cccc3c(N)ccc(c23)C1=O,24.6%,38.0%,u,70.8µM*,u
CC1=NN(c2ccccc2)C(=O)C1=Cc1ccccc1,50.1µM*,19.4%,-23.8%,20.7%,16.0%
CCCOc1ccc(NC(=O)CC2C(=O)N(c3ccc(Cl)cc3)C(=O)N2CCc2ccncc2)cc1 (configuration not stated),x,x,-1.0%,x,x
CC(C)CSC1=NSC2=NC(=O)/C(=C\c3coc4ccccc4c3=O)C(=N)N12,53.7%,4.2%,4.47µM*,161.6%,u
COc1cc(Cl)c(NC2=CC(=O)C(=O)c3ccccc32)c(OC)c1,3.7%,1.6%,28.2µM*,1.0%,-5.2%
COc1nc(C)cc(C)c1S(=O)(=O)c1ccccc1C,-0.5%,12.6µM*,-4.3%,-0.4%,-0.3%
COC(=O)CCC(=O)OC1(C)C(=O)C2=CN(C3CCCC3)C(c3ccc(OC)cc3)=CC2=C(Br)C1=O (configuration not stated),2.4%,-20.4%,25.1µM*,-13.2%,9.6%
COc1cc2ccccc2cc1C(=O)NC(=S)Nc1ccc(C(=O)O)cc1,-9.8%,-6.3%,-15.2%,1.8%,14.4%
CC(=O)c1cccc(Nc2nc(-c3ccccc3)nc3ccccc23)c1,-5.7%,1.9%,-13.0%,-4.9%,1.0%
CC(=O)Nc1ccc(S(=O)(=O)NCCc2csc3nc(-c4ccc(Cl)cc4)nn23)cc1,x,x,-26.9%,x,x
CCCCCN1CC(=O)N2Cc3[nH]c4ccccc4c3C[C@H]2C1=O,7.2%,0.3%,-16.8%,-3.8%,4.0%
CCOCCCNC(=O)NC(C)c1c(-n2cccc2)sc2c1CCN(CC)C2 (configuration not stated),x,x,-23.5%,x,x
COc1ccccc1CNC(=O)C(=O)NCC(c1cccs1)S(=O)(=O)c1ccc(F)cc1 (configuration not stated),x,x,-25.6%,x,x
O=C(CCN1C(=O)/C(=C/c2cccs2)SC1=S)Nc1ccc(O)cc1,9.9%,6.3%,u,2.5%,4.7%
CC1=NN(c2cccc(C(=O)O)c2)C(=O)/C1=C\C=C/c1ccccc1,-6.0%,15.8µM*,u,-3.1%,0.4%
O=C(CSc1nnnn1-c1ccccc1)Nc1ncc(Cc2ccccc2Cl)s1,-13.3%,1.2%,-19.3%,12.3%,2.0%
CC(=O)Nc1c(S(=O)(=O)c2ccccc2)c2nc3ccccc3nc2n1Cc1ccccc1,-15.5%,-1.2%,-22.4%,-4.9%,2.2%
Cc1ccc2[nH]c(CSc3nnc(NC(=O)COc4ccccc4C)s3)cc(=O)c2c1,x,x,-17.0%,x,x
CCOC(=O)CC1C(=O)NCCN1c1nc2ccc(C)cn2c(=O)c1/C=C1\SC(=S)N(CC(C)C)C1=O (configuration not stated),30.2%,-0.2%,12.6µM*,9.4%,u
COc1ccc(CCn2c(O)cc3nn(-c4nc5ccccc5s4)c(=O)c-3c2C)cc1,50.1µM*,12.6%,u,-11.6%,-15.8%
Cc1ccc(SCc2cc(=O)c3c(=O)n(-c4ccccc4)[nH]c3[nH]2)cc1,79.4µM*,-22.6%,0.5%,-1.2%,0.5%
Cn1c(N)c(C(=O)CSc2nnc(-c3c[nH]c4ccccc34)n2C2CC2)c(=O)[nH]c1=O,u,50.1µM*,u,9.6%,63.1µM*
CN(C)c1ccc(C(=O)/C=C/c2cccnc2)cc1,-10.5%,-0.4%,-4.2%,2.8%,1.5%
CCOc1ccccc1NC(=O)C1CCN(S(=O)(=O)c2ccc3c(c2)CCCN3C(C)=O)CC1,x,x,-24.5%,x,x
SMILES,EPAC1 antag,EPAC2 antag,USP1-UAF1 inh,EPAC1 agonist,EPAC2 agonist
CCCCn1c(NC(C)=O)c(C#N)c2nc3ccccc3nc21,1.3%,-3.6%,-21.8%,5.7%,8.8%
COc1ccc(C2CC(=O)c3cc(-c4nc(-c5cccc([N+](=O)[O-])c5)cs4)c(=O)n(-c4cccc(C)c4)c3C2)cc1 (configuration not stated),x,x,7.2%,x,x
COc1ccc(-c2onc(C)c2C)cc1S(=O)(=O)N1c2ccccc2CC1C (configuration not stated),x,x,-23.9%,x,x
Cc1ccc(-c2ccc(CCC(=O)O)n2-c2ccc(O)cc2)cc1,-19.5%,-10.9%,-3.0%,4.0%,11.3%
COc1cccc(N2CCN(C(=O)c3cnc4c(-c5ccc(F)cc5)c(C)nn4c3C)CC2)c1,x,x,-7.3%,x,x
COC(=O)c1c(C)c2c(C)cc3ccccn3c-2c1C(=O)OC,1.5%,11.2µM*,-4.5%,-6.2%,-9.5%
COc1ccc(/C=C2\SC(=S)N(CCC(=O)N3CCCCC3)C2=O)cc1,-11.8%,-3.6%,-4.8%,2.5%,-3.7%
Cc1nn(C(C)C(=O)Nc2ccccc2C(F)(F)F)c(=O)c2c1sc1ccccc12 (configuration not stated),x,x,-17.1%,x,x
Cc1ccc(Sc2ccc(S(=O)(=O)Nc3ccc(C(=O)O)cc3)cc2)cc1C,70.8µM*,u,-23.4%,-6.1%,-2.5%
CC1CCN(c2nn3c(=O)c(C(=O)NCCc4ccccc4)cnc3s2)CC1,x,x,-4.7%,x,x
COc1ccc(C2=CC3=C(Br)C(=O)C(C)(OC(=O)c4ccco4)C(=O)C3=CO2)cc1 (configuration not stated),u,u,25.1µM*,-5.0%,17.2%
Cc1ccc(-n2ncc(C(=O)NCCc3c[nH]c4ccccc34)c2C2CCN(C(=O)OC(C)(C)C)CC2)cc1C,x,x,-12.0%,x,x
Cc1cc(C)cc(-n2ccnc2SCC(=O)Nc2cccc3ccccc23)c1,x,x,-10.5%,x,x
COc1ccc(OC)c(-c2csc(NC(=O)COC(=O)c3ccc(NC(=O)CC#N)cc3)n2)c1,79.4µM*,0.5%,-10.5%,9.8%,1.1%
O=C(O)CCc1ccc(-c2ccc(Br)cc2)n1-c1ccc(O)cc1,-16.1%,50.1µM*,-5.9%,-1.4%,-8.1%
O=C(CCC1CCCC1)Nc1ccc([N+](=O)[O-])cn1,103.1%,9.5%,-12.5%,112µM*,-1.9%
N=C1SC(c2ccccc2)C(=O)N1c1ncc(Cc2ccccc2Cl)s1 (configuration not stated),70.8µM*,-2.1%,-18.6%,-10.7%,-0.5%
O=C(CN1CCCCC1)Nc1cc(Cl)ccc1Oc1ccccc1,-4.9%,28.2µM*,-19.0%,1.2%,1.8%
O=C(O)CCN1C(=O)/C(=C\c2cccc(OCC(=O)Nc3ccc(Cl)cc3)c2)SC1=S,u,14.7%,-1.3%,u,-2.3%
CCOc1ccc(Cn2c(CNS(=O)(=O)c3ccc(C(C)(C)C)cc3)nc3cccnc32)cc1,x,x,-31.4%,x,x
O=S(=O)(O)c1cc(O)c2c(O)c(N=Nc3cc(Cl)ccc3O)c(S(=O)(=O)O)cc2c1,u,28.2µM*,u,0.7%,-11.4%
CNc1ccc2c3c(cccc13)C(=O)N(C)C2=O,-23.4%,i,320.9%,100µM*,u
